# Measured values reported in PubChem BioAssay (NCATS).
# Several values for one entry are separate records, joined by “and”; a condition that tells them apart may be missing. Equal entries are not always repeated. Inconclusive results are not listed. A call without a number means that no potency is given here. Activity calls are given as the source filed them. Unless noted, calls follow the shape of the dose curve; as a rule, active = well fitted curve in the direction sought with a large enough effect; inconclusive = small, poorly fitted or top-dose-only effect, or another doubt; inactive = no such curve, though single readings can be large; an effect the other way counts as inactive or inconclusive.
# Legend:
# [1] = target: Voltage-gated inwardly rectifying potassium channel KCNH2 (Homo sapiens) (UniProt Q12809); test: qHTS Assay for Small Molecule Inhibitors of the Human hERG Channel Activity (AID 588834);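 also: lower thallium flux fluorescence means stronger hERG block; nearly all actives have a fitted effect of over 50% in size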; also: potency is read from the fitted curve at half-maximal effect
# How it was run: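 U2OS cells BacMam-transduced with hERG, 2000 cells/well, compound ~10 min at 37 °C before stimulation buffer. FluxOR thallium flux fluorescence read kinetically on FDSS; decrease indicates block; AC50 from Hill fits.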
# [2] = target: Vitamin D3 receptor (Homo sapiens) (UniProt P11473); test: qHTS assay for small molecule agonists of vitamin D receptor signaling (AID 588543; calls by dose curve)
# How it was run: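 VDR-UAS-bla HEK293T cells, 2000/well, 2% charcoal-stripped FBS; compound titration 16 h at 37 C; CCF4 beta-lactamase ratio read. Normalized to 50 nM 1-alpha,25-dihydroxyvitamin D3 (100%) and DMSO; Hill fit gives EC50, efficacy.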
# [3] = qHTS assay for small molecule agonists of retinoid X receptor alpha signaling (AID 588544; calls by dose curve); details: HEK293T RXRa-UAS-bla, beta-lactamase reporter, 18 h; 530 nm emission
# [4] = target: Retinoic acid receptor RXR-alpha (Homo sapiens) (UniProt P19793); test: as above
# [5] = target: Thyroid hormone receptor beta (Homo sapiens) (UniProt P10828); test: qHTS assay for small molecule agonists of thyroid hormone receptor beta signaling (AID 588545; calls by dose curve)
# How it was run: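 Stimulation of a TR-driven beta-lactamase reporter was quantified in GripTite HEK 293 cells. Compound series ran for 18 hrs; curves were normalized to T3 and DMSO controls and fitted to yield EC50.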
# [6] = qHTS assay for small molecule antagonists of retinoid X receptor alpha signaling (AID 588546; active = well fitted inhibition curve with a large enough effect in the signal ratio, with a control signal flat, not every such curve was filed as active; the % refers to the signal ratio; also: potency is read from the fitted curve at half-maximal effect;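 as to max response: cells stimulated with 9-cis-retinoic acid as agonist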); details: HEK293T RXRa-UAS-bla, beta-lactamase ratio, antagonist mode; measured here: W530 green channel, cytotoxicity proxy
# How it was run: (§1)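 Beta-lactamase reporter inhibition, read as CCF4 fluorescence ratio (ex 405, em 460/530 nm) after 2 h at RT. HEK293T UAS-bla cells, 2500/well, were stimulated with 9-cis-RA at 500 or 100 nM final alongside test compound for 18 h at 37 C.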
# [7] = target: Retinoic acid receptor RXR-alpha (Homo sapiens) (UniProt P19793); test: as above; details: HEK293T RXRa-UAS-bla, beta-lactamase ratio, antagonist mode
# How it was run: as §1
# [8] = target: Thyroid hormone receptor beta (Homo sapiens) (UniProt P10828); test: qHTS assay for small molecule antagonists of thyroid hormone receptor beta signaling (AID 588547; active = well fitted inhibition curve with a large enough effect in the signal ratio, with a control signal flat, not every such curve was filed as active; the % refers to the signal ratio;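 also: cells stimulated with 0.4 nM T3 agonist during compound exposure; series mostly up to about 77 µM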); details: TR-UAS-bla HEK293, beta-lactamase ratio, antagonist mode, 18 h
# How it was run: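 TR-UAS-bla GripTite HEK293 cells in 2% charcoal/dextran FBS medium were preincubated 4 h at 37 C, given compound (0.59 nM to 92 uM) plus 0.4 nM T3 (final) for 18 h, then CCF4 for 2 h at RT; Hill fit gave IC50.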
# [9] = target: Luciferin 4-monooxygenase (Photinus pyralis) (UniProt P08659); test: Biochemical firefly luciferase enzyme assay for NPC (AID 624030); also: nearly all actives have a fitted effect of over 70% in size; also: potency is read from the fitted curve at half-maximal effect
# How it was run: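 Counter-screen for direct inhibition of the luciferase enzyme by approved-drug library compounds, run at 10 nM enzyme in 50 mM Tris acetate (final). Luminescence was read within 5 min of enzyme-buffer addition and normalized to PTC124 versus DMSO (0%).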
# [10] = S16 Schwann cell viability assay (CellTiter-Glo assay) (AID 624031);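 also: cellular ATP luminescence as a viability measure; series mostly up to about 58 µM; nearly all actives have a fitted effect of over 70% in size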
# How it was run: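 Native S16 rat Schwann cells in DMEM/10% FBS without phenol red were incubated overnight, then exposed to compounds for 24 h at 37 °C/5% CO2. Viability was read as ATP luminescence (CellTiter-Glo), normalized to no-cell wells and DMSO (0%).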
# [11] = S16 Schwann cell PMP22 intronic element firefly luciferase assay (AID 624032); also: nearly all actives have a fitted effect of over 30% in size; also: potency is read from the fitted curve at half-maximal effect
# How it was run: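 Rat S16 Schwann cells stably carrying a PMP22 intronic element-driven Fluc reporter were seeded overnight, then exposed to compounds for 24 h at 37 °C. Luminescence was normalized to PTC124 (positive control) and DMSO (0% activity).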
# [12] = S16 Schwann cell PMP22 intronic element beta-lactamase assay (AID 624044; calls by dose curve; also: nearly all actives have a fitted effect of over 15% in size; also: potency is read from the fitted curve at half-maximal effect)
# How it was run: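 Rat S16 Schwann cells with beta-Lac driven by a PMP22 intronic element, compound-treated 24 h at 37 °C. LiveBLAzer FRET B/G read: 460 nm normalized to potassium clavulanate vs DMSO; 535 nm FRET as viability; concentration-effect curves classified.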
# Chain of Retinoic acid receptor RXR-alpha (Homo sapiens) (P19793 whole entry, looked up): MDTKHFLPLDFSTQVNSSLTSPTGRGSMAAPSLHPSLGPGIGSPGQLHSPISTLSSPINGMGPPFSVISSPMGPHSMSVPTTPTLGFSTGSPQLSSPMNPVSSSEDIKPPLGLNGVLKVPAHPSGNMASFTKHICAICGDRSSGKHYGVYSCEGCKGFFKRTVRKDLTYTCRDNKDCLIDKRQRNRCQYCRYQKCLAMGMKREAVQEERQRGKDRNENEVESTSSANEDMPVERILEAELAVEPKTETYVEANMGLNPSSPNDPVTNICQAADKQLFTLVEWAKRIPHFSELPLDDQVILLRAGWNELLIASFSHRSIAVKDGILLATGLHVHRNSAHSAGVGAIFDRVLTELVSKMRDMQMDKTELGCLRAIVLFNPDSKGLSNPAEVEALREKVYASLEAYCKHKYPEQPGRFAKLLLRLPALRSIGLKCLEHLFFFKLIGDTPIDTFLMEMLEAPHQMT
# Chain of Luciferin 4-monooxygenase (Photinus pyralis) (P08659 whole entry, looked up): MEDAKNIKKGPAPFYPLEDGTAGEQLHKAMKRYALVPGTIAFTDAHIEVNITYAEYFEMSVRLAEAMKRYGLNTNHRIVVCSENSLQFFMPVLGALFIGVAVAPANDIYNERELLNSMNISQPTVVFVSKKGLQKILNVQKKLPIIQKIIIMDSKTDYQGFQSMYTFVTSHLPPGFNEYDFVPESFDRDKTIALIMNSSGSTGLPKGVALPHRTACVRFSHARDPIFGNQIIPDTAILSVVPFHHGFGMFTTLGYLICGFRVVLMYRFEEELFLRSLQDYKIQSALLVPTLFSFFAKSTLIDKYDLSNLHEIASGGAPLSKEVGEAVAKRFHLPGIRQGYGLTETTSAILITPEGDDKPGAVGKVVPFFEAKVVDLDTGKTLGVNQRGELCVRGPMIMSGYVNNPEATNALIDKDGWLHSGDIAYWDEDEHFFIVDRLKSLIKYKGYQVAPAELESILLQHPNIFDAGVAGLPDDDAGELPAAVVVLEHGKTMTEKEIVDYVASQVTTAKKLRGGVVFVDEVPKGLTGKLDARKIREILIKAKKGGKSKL
# Chain of Voltage-gated inwardly rectifying potassium channel KCNH2 (Homo sapiens) (Q12809 whole entry, looked up): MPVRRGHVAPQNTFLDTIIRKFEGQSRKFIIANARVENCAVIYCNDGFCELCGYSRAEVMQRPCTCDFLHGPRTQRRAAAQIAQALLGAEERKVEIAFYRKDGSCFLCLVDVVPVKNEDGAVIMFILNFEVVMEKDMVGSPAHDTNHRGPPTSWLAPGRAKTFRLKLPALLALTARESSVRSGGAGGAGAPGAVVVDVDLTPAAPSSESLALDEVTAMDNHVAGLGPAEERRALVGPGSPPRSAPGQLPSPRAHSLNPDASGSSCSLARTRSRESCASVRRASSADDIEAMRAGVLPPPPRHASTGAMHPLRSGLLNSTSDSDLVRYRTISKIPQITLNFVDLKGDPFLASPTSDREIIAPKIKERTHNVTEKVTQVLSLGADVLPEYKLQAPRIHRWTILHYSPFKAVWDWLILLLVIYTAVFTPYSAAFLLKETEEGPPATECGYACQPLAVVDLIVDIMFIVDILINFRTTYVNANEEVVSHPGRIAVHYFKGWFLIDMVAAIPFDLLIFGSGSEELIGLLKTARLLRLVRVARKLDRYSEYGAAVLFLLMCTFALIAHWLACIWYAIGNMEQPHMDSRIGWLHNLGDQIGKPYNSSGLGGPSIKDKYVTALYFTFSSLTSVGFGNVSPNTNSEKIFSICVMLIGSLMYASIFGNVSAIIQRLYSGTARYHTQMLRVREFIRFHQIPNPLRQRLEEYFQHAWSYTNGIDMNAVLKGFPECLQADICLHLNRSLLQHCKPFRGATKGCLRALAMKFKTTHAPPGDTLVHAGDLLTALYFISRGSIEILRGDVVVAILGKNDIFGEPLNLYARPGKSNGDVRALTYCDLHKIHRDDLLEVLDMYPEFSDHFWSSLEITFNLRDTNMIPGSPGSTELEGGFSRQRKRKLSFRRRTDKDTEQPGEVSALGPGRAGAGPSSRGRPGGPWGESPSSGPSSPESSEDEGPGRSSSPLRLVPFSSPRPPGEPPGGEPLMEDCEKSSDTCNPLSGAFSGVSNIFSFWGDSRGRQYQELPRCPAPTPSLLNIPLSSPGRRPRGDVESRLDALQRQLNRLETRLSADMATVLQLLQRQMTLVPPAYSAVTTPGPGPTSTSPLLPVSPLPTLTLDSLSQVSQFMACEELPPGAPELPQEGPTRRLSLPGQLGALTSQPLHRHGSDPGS
# Chain of Vitamin D3 receptor (Homo sapiens) (P11473 whole entry, looked up): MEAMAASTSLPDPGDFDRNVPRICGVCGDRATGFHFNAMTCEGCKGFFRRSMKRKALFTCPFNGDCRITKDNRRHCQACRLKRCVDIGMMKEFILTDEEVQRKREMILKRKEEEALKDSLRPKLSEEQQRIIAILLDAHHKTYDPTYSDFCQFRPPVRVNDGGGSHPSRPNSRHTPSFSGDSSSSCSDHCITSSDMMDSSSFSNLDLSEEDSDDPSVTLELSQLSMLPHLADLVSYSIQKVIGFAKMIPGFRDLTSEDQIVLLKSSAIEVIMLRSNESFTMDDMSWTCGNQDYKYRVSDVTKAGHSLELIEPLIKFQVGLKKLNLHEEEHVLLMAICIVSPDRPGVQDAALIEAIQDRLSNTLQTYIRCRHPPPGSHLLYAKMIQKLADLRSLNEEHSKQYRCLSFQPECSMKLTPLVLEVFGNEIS
# Chain of Thyroid hormone receptor beta (Homo sapiens) (P10828 whole entry, looked up): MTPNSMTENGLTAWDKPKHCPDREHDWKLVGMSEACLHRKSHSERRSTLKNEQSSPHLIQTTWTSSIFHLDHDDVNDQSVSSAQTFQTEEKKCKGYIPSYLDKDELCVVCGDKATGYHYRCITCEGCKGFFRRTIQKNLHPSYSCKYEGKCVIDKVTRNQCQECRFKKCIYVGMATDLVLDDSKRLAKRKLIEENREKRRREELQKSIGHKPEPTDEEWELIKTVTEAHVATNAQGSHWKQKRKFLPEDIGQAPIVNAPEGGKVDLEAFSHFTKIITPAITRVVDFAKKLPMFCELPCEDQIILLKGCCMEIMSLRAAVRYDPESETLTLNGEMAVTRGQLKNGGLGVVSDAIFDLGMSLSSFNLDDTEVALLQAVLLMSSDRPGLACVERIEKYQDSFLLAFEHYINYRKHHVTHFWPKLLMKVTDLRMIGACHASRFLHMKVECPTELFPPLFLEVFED
structure (smiles),measurement,setting,value
C#C[C@]1(O)C=C[C@H]2[C@@H]3CCC4=CC(=O)CC[C@@H]4[C@H]3CC[C@@]21CC,Potency,[1],inactive
O=c1n(Cl)c(=O)n(Cl)c(=O)n1Cl,outcome,[2],inactive
same,max response,[3],-19.7%
same,outcome,[4],inactive
same,outcome,[5],inactive
same,max response,[6],-7.37%
same,max response,[7],2.47% (inactive)
same,activity change % (negative = inhibition),[8],4.09% (inactive)
same,Potency,[1],inactive
same,Potency,[9],inactive
same,Potency,[10],inactive
same,Potency,[11],inactive
Oc1ccc(Cl)cc1Cc1cc(Cl)ccc1O,max response,[6],-8.06%
same,Potency,[7],14.1 µM (active)
Cc1ncc2n1-c1ccc(Cl)cc1C(c1ccccc1F)=NC2,Potency,[1],inactive
same,Potency,[9],inactive
same,Potency,[10],inactive
COP(=O)(OC)OC=C(Cl)Cl,max response,[3],-12.2% and -24.6% and -4.24%
same,outcome,[4],inactive
same,outcome,[5],inactive
same,max response,[6],-12% and -6.53% and -17.3%
same,max response,[7],5.84% (inactive) and -9.46% (inactive) and -14.2% (inactive)
same,activity change % (negative = inhibition),[8],-21% (inactive) and -1.19% (inactive) and -2.09% (inactive)
same,Potency,[1],inactive
same,Potency,[9],inactive
same,Potency,[10],inactive
same,Potency,[12],15.8 µM (active)
C[C@H]1C(=O)O[C@@H]2CCN3CC=C(COC(=O)[C@](C)(O)[C@]1(C)O)[C@H]23,outcome,[2],inactive
same,max response,[3],-6.89%
same,outcome,[4],inactive
same,max response,[6],-18.5%
same,max response,[7],-1.01% (inactive)
same,Potency,[1],inactive
same,Potency,[9],inactive
same,Potency,[10],inactive
same,Potency,[11],inactive
CCC(=O)O[C@H]1CC[C@H]2[C@@H]3CCC4=CC(=O)CC[C@]4(C)[C@H]3CC[C@]12C,outcome,[2],inactive
same,outcome,[5],inactive
same,max response,[6],1.48%
same,max response,[7],-0.425% (inactive)
same,activity change % (negative = inhibition),[8],4.79% (inactive)
same,Potency,[9],inactive
same,Potency,[10],inactive
same,Potency,[11],inactive
Nc1ccc(N)cc1,Potency,[1],inactive
same,Potency,[12],inactive
CCCOC(=O)Cc1ccc(OCC(=O)N(CC)CC)c(OC)c1,Potency,[9],inactive
CC(C)[N+](C)(CCC(C(N)=O)(c1ccccc1)c1ccccc1)C(C)C,Potency,[1],inactive
same,Potency,[9],inactive
same,Potency,[10],inactive
same,Potency,[11],inactive
same,Potency,[12],inactive
CN(C)CCc1c[nH]c2ccccc12,Potency,[9],inactive
CCN(CC)CCOC(=O)C(C)(c1ccccc1)c1ccccc1,Potency,[1],3.55 µM (active)
same,Potency,[9],inactive
same,Potency,[10],inactive
same,Potency,[11],inactive
same,Potency,[12],inactive
C[N+](C)(C)CCOC(=O)C(O)(c1ccccc1)c1ccccc1,Potency,[1],inactive
same,Potency,[9],inactive
same,Potency,[10],inactive
same,Potency,[11],inactive
COc1ccc(CN2CCNCC2)c(OC)c1OC,Potency,[1],inactive
same,Potency,[9],inactive
same,Potency,[10],inactive
same,Potency,[11],inactive
same,Potency,[12],inactive
Cc1nnc2n1-c1sc(CCc3ccc(CC(C)C)cc3)cc1C(c1ccccc1Cl)=NC2C (centres undefined),Potency,[9],inactive
c1ccc(CCNc2nc(-c3ccccc3)cs2)cc1,Potency,[9],1.61 µM (active)
CN(C)CCc1c[nH]c2cccc(O)c12,Potency,[9],inactive
CCC(=O)OC1(c2ccccc2)CCN(C)CC1,Potency,[9],inactive
CNC(C)Cc1ccccc1OC (centres undefined),Potency,[9],inactive
CC[C@]1(O)CC[C@H]2[C@@H]3CCC4=CCCC[C@@H]4[C@H]3CC[C@@]21C,Potency,[1],inactive
same,Potency,[9],inactive
same,Potency,[11],9.07 µM (active)
same,Potency,[12],inactive
COc1ccc2[nH]cc(CCN(C(C)C)C(C)C)c2c1,Potency,[9],inactive
Oc1ccc2[nH]cc(CCCCN3CC=C(c4ccccc4)CC3)c2c1,Potency,[1],1.26 µM (active)
same,Potency,[9],inactive
same,Potency,[10],inactive
same,Potency,[11],9.07 µM (active)
CC(C)(C)OC(=O)c1ncn2c1[C@@H]1CCCN1C(=O)c1c(Br)cccc1-2,Potency,[1],inactive
same,Potency,[9],inactive
same,Potency,[10],inactive
same,Potency,[11],inactive
same,Potency,[12],inactive
CC[C@H](O)C(C[C@H](C)N(C)C)(c1ccccc1)c1ccccc1,Potency,[9],inactive
CCOC(=O)NC(O)C(Cl)(Cl)Cl (centres undefined),Potency,[1],inactive
same,Potency,[9],inactive
same,Potency,[10],inactive
same,Potency,[11],inactive
CC(Cc1ccc2c(c1)OCO2)NO (centres undefined),Potency,[9],inactive
C[C@]12CC[C@H]3[C@@H](CCC4=CC(=O)CC[C@@H]43)[C@@H]1CC[C@@H]2O,Potency,[9],inactive
CCc1cc(OC)c(C[C@H](C)N)cc1OC,Potency,[9],inactive
